Source: PubChem BioAssay AID1159580 (chemical genetic matrix, 2015)
Hit rate of the full screen: of about 5,500 compounds, about 2,000 (36%) were called active. Another 18% or so got no clear call; they are omitted. Rule as the data show it: active = normalized growth mostly below about 0.91 (no sharp cut-off); inconclusive = no clear call, values can overlap the other calls; inactive = mostly above about 0.92. The list shows a part of the results.

Experiment: chemical genetic growth profiling, strain panel (AID 1159580);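 also: tested at 20 µM; growth read once vehicle control cultures reached saturation at 30 °C; 1 = growth at the plate median or of vehicle wells; lower values mean less growth of the strain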
Conditions: S. cerevisiae deletion strains, growth OD

Measured: normalized growth

O=[N+]([O-])/C=C/c1ccc(F)cc1
active: locus YAR019C, strain CDC15, hits give low values 0.0937 | locus YBL105C, strain PKC1, hits give low values 0.0926 | locus YBR135W, strain CKS1, hits give low values 0.0816 | locus YBR136W, strain MEC1, hits give low values 0.0978 | locus YBR160W, strain CDC28, hits give low values 0.091 | locus YDL017W, strain CDC7, hits give low values 0.0902 | locus YDL028C, strain MPS1, hits give low values 0.0982 | locus YDL101C, strain DUN1, hits give low values 0.107 | locus YDL108W, strain KIN28, hits give low values 0.102 | locus YDL132W, strain cdc53, hits give low values 0.0889 | locus YDL214C, strain PRR2, hits give low values 0.091 | locus YDR052C, strain DBF4, hits give low values 0.0848 | locus YDR054C, strain cdc34, hits give low values 0.0951 | locus YDR226W, strain ADK1, hits give low values 0.0885 | locus YDR477W, strain SNF1, hits give low values 0.1 | locus YER123W, strain YCK3, hits give low values 0.102 | locus YER133W, strain GLC7, hits give low values 0.0933 | locus YFL009W, strain cdc4, hits give low values 0.0899 | locus YFL029C, strain CAK1, hits give low values 0.0948 | locus YFR003C, strain YPI1, hits give low values 0.0906 | locus YFR019W, strain FAB1, hits give low values 0.0982 | locus YFR028C, strain CDC14, hits give low values 0.0877 | locus YGR040W, strain KSS1, hits give low values 0.104 | locus YGR052W, strain FMP48, hits give low values 0.113 | locus YGR092W, strain DBF2, hits give low values 0.0999 | locus YHR030C, strain SLT2, hits give low values 0.111 | locus YHR079C, strain IRE1, hits give low values 0.117 | locus YHR082C, strain KSP1, hits give low values 0.121 | locus YHR205W, strain SCH9, hits give low values 0.00904 | locus YIL147C, strain SLN1, hits give low values 0.0998 | locus YJL095W, strain BCK1, hits give low values 0.109 | locus YJL128C, strain PBS2, hits give low values 0.0952 | locus YJL157C, strain FAR1, hits give low values 0.0885 | locus YJR016C, strain ILV3, hits give low values 0.0868 | locus YJR066W, strain TOR1 (second series), hits give low values 0.0953 | locus YJR066W, strain TOR1, hits give low values 0.114 | locus YKL048C, strain ELM1, hits give low values 0.113 | locus YKL067W, strain YNK1, hits give low values 0.087 | locus YKL101W, strain HSL1, hits give low values 0.0964 | locus YKL193C, strain SDS22, hits give low values 0.0853 | locus YKL203C, strain TOR2, hits give low values 0.107 | locus YLR113W, strain HOG1, hits give low values 0.129 | locus YLR133W, strain CKI1, hits give low values 0.099 | locus YLR403W, strain SFP1, hits give low values -0.000358 | locus YML070W, strain DAK1, hits give low values 0.0913 | locus YMR001C, strain CDC5, hits give low values 0.0877 | locus YMR205C, strain PFK2 (second series), hits give low values 0.0893 | locus YMR277W, strain FCP1, hits give low values 0.0903 | locus YNL006W, strain LST8, hits give low values 0.0904 | locus YNL020C, strain ARK1, hits give low values 0.102 | locus YNL161W, strain CBK1, hits give low values 0.0853 | locus YNL183C, strain NPR1, hits give low values 0.124 | locus YNL207W, strain RIO2, hits give low values 0.091 | locus YNL222W, strain SSU72, hits give low values 0.0861 | locus YNL307C, strain MCK1 (second series), hits give low values 0.11 | locus YOL078W, strain AVO1, hits give low values 0.0833 | locus YOL136C, strain PFK27, hits give low values 0.0966 | locus YOR061W, strain CKA2, hits give low values 0.0873 | locus YOR119C, strain RIO1, hits give low values 0.112 | locus YOR231W, strain MKK1, hits give low values 0.106 | locus YOR329C, strain SCD5, hits give low values 0.0906 | locus YPL031C, strain PHO85, hits give low values 0.0996 | locus YPL153C, strain RAD53, hits give low values 0.101 | locus YPL204W, strain HRR25, hits give low values 0.102 | locus YPL209C, strain IPL1, hits give low values 0.0882 | locus YPL256C, strain CLN2, hits give low values 0.135 | locus YPR025C, strain CCL1, hits give low values 0.0876 | locus YPR106W, strain ISR1, hits give low values 0.0871 | locus YPR111W, strain DBF20, hits give low values 0.0892 | strain NNK1, hits give low values 0.096 | strain TSCII, hits give low values 0.0924
